Consider 88 molecules from PubChem BioAssay AID504848 (National Center for Advancing Translational Sciences (NCATS), 2011).

Structures are written as SMILES. Screen size: about 2,300 compounds; about 1,400 (61%) were called active. Not shown: some 29% with an inconclusive outcome. Calls follow the shape of the dose curve; as a rule, active = well fitted inhibition curve with a large enough effect; inconclusive = small, poorly fitted or top-dose-only effect, or effect the other way; inactive = no such curve, though single readings can be large or run the other way. So high a share suggests a set chosen from earlier hits. The list shows a part of the results.
Potency is read from the fitted curve at half-maximal effect.

The assay in a line: Confirmation screen for delayed death inhibitors of the malarial parasite plastid, 96 hour incubation. Also: nearly all actives have a fitted effect of over 60% in size. As to conditions: P. falciparum luciferase growth in erythrocytes; series mostly up to 28.7 µM. The source says: The goal of this screen is to discover new antimalarial compounds that act by inhibiting the development of the apicoplast in the malarial parasite Plasmodium falciparum. The biochemical processes that make this organelle essential for erythrocytic stage parasites are not well understood. However, antibiotics, such as azithromycin and tetracycline, which target the apicoplast translational machinery, have a potent antimalarial effect. […] We have developed a cell-based assay that measures parasite growth based on the expression of an integrated copy of a firefly luciferase reporter. To detect small molecules that cause this "delayed death phenotype, erythrocytes infected with the luciferase-expressing parasites were incubated with compounds for either one or two generations, corresponding to 48 and 96 hours, respectively. Compounds that inhibit parasite growth in the second generation, but not the first, should be enriched in antimalarials that target the apicoplast. Growth inhibition is detected by a decrease in luciferase activity. MLPCN Grant: R21 NS059500 Assay Provider: David Fidock and Eric Ekland, Columbia University Keywords: NIH Roadmap, MLPCN, MLI, MLSMR, qHTS, NCGC, qHTS, malaria, luciferase, viability
Four microliters of culture medium (RPMI 1640 with 0.5% w/v Albumax (GIBCO), 24 mM sodium bicarbonate and 10 ug/mL gentamycin) were dispensed by a Multi-drop Combi into white solid 1536-well plates (Grenier) and 23 nL compound was added by a pin tool. Four microliters of infected erythrocytes (2% hematocrit, 0.1% parasitemia final concentration) in culture medium were dispensed and the plates incubated for 96 hours at 37 C in 5% CO2. Two microliters of luciferase detection reagent was added and luminescence was detected by a ViewLux (PerkinElmer) reader
As for `CCC/C(C#CCCN1C(=O)c2ccccc2C1=O)=C1/c2ccccc2C(=O)N1c1ccccc1`, the Potency was 5.01 µM (active). Next, `Cc1cccc(C)c1OCCn1nc(C(=O)O)c2ccccc2c1=O`: “inactive”. Under `CSc1ccccc1OCc1cc(C(=O)NCCCn2nc(C)cc2C)no1` stands 12.6 µM (active). Consider `COc1ccccc1Nc1nnc(SCC(=O)Nc2nc(-c3ccc(F)cc3)cs2)s1`, for which the Potency is 10 µM (active). Next, `Cc1ccc(N(Cc2ccco2)C(=O)c2ccc(N3CCCCC3)c([N+](=O)[O-])c2)cc1`: 10 µM (active); `O=C(/C=C/c1ccccc1)/C=C/c1ccccc1`: 2.51 µM (active); `CCCCN1/C(=C/c2cccc[n+]2C)Sc2cc(NC(C)=O)ccc21`: 1.58 µM (active). With `O=C(NC1CCN(Cc2ccccc2)CC1)C1CCN(c2nnc(-n3cccc3)s2)CC1`, the Potency is 5.01 µM (active).

As to `COc1ccc(Cn2c(-c3ccccc3)nc3c(c(=O)c4ccccc4n3C)c2=O)cc1`, the Potency was 10 µM (active).

In the case of `CCCN1C2=C(C(=O)CCC2)C(c2ccc(O)c(Br)c2)C2=C1CCCC2=O`, the Potency is 12.6 µM (active). Next, `CCOc1ccc(/C=C/C(=O)NCCc2ccc(OC)c(OC)c2)cc1`: 15.8 µM (active); `O=S1(=O)Nc2c(ccc3cccnc23)-c2ccccc21`: 1.58 µM (active). Under `N#C/C(=C\C=C\c1ccccc1[N+](=O)[O-])C(=O)NC1CCCCC1` stands 5.01 µM (active); under `O=C(O)CCNS(=O)(=O)c1cccc(Br)c1`, “inactive”. Next, `CC(C)[C@H](NC(=O)N1CCn2c1nc1ccccc12)C(=O)N[C@H](C(=O)O)c1ccccc1`: “inactive”; `COc1ccc(-n2c(C)cc(C(=O)COC(=O)Cc3n[nH]c(=O)c4ccccc34)c2C)cc1`: 3.55 µM (active); `O=C(CCN1C(=O)/C(=C\c2ccc(F)cc2)SC1=S)Nc1ccccc1`: “inactive”.

In the case of `CC(C)(C)NC(=O)CSc1nnc(-c2ccccc2)c(-c2ccccc2)n1`, the Potency was 14.1 µM (active). Next, `CCN(CC)CCNC(=O)C1c2cc(OC)c(OC)cc2C(=O)N2CCc3ccccc3C12` (stereo not drawn): 2.24 µM (active). Next, `CCOc1ccc2nc(C)cc(Nc3cccc([N+](=O)[O-])c3)c2c1`: 2 µM (active); `Fc1cccc(CNc2ncnc3ccc(-c4ccc5c(c4)OCO5)cc23)c1`: 4.47 µM (active).

`C=CCSC(=C(C#N)C#N)c1cc2c([nH]1)CCCC2`: the Potency was 4.47 µM (active).

`Cc1ccc(NC(=O)CN2C(=O)S/C(=C\c3ccccn3)C2=O)cc1C`: the Potency result was “inactive”. Next, `COC(=O)c1c(NC(=O)c2ccco2)sc2c1CC(C)(C)NC2(C)C`: 14.1 µM (active). Next, `CC(C)(CNC(=O)/C=C/c1ccc(F)cc1)CNC(=O)/C=C/c1ccc(F)cc1`: 8.91 µM (active); `CCn1cc(C(=O)O)c(=O)c2cc(F)c(N/N=C/c3ccccc3)cc21`: 10 µM (active). Next, `COc1ccccc1NS(=O)(=O)c1ccc(NN=C2CCCC2)c([N+](=O)[O-])c1`: 11.2 µM (active).

Turning to `O=C(CN1CCOCC1)NNc1c2ccccc2nc2ccccc12`, the Potency was 12.6 µM (active). Under `CCN1CCC(Nc2ccnc3cc(Cl)ccc23)CC1` stands 0.158 µM (active); under `CCc1ccc(/C=C/c2c[nH]c3ccccc23)[n+](CC)c1`, 0.0501 µM (active).

Consider `CC(C)N(C(C)C)S(=O)(=O)c1ccc(N2CCc3ccccc3C2)nc1`, for which the Potency is 12.6 µM (active). As to `O=C(NC1CCCC1)c1ccc([N+](=O)[O-])s1`, the Potency was 10 µM (active). Next, `N#Cc1cc(C(=O)c2cc(Cl)ccc2O)cn(-c2ccccc2)c1=O`: 12.6 µM (active).

Take `C[C@H](NC(=O)c1nc[nH]c1C(=O)N[C@H](C)c1ccccc1)C(=O)OCc1ccccc1`: the Potency entry is “inactive”. Consider `CCN(C(=O)c1cc2c(=O)n3ccccc3nc2n1CCCOC)C1CCCCC1`, for which the Potency is 10 µM (active). Under `O=C(Nc1ccc2[nH]ncc2c1)c1ccc(F)cc1` stands “inactive”. Next, `CCCN1CCc2c(sc3nc(SCC)n(-c4ccc(OC)cc4)c(=O)c23)C1`: 0.316 µM (active). Under `COc1ccc(NC2=C(NC(C)=O)C(=O)c3ccccc3C2=O)cc1` stands 3.16 µM (active); under `Cc1ccc(C(=O)NC2CCCCC2)cc1S(=O)(=O)N1CCCC1`, 10 µM (active); under `Cc1ccc(NC(=O)COc2ccccc2C#N)cc1S(=O)(=O)N1CCCCCC1`, 12.6 µM (active).

On to `O=C(COc1ccccc1)N1CCN(S(=O)(=O)c2ccc(Br)cc2)CC1`, for which the Potency is 10 µM (active). Next, `Cn1c(CCN2CCCCC2)nc2cc(NS(=O)(=O)c3ccc(F)cc3)ccc21`: 12.6 µM (active); `O=C(NC1CCCN(Cc2ccc(Cl)cc2)C1)c1cnc2ccccn2c1=O` (stereo not drawn): 11.2 µM (active). Under `CCCC1O[C@@H]2CC3C4CCC5=CC(=O)C=C[C@]5(C)C4C(OC(C)=O)C[C@]3(C)[C@]2(C(=O)COC(C)=O)O1` (stereo partly drawn) stands 1.41 µM (active); under `CCOC(=O)c1c(NC(=S)N2CCCCC2)sc2c1CCN(C(=O)OCC)C2`, 3.98 µM (active); under `CCOC(=O)C(=Cc1ccc(Br)cc1)C(=O)OCC`, 7.94 µM (active). Under `CCc1ccc(NC2=CC(=O)C(=O)c3ccccc32)cc1` stands 0.447 µM (active); under `CCOc1ccc(-c2c(C(=O)N/N=C/c3ccc(OC(C)C)cc3)nnn2-c2nonc2N)cc1`, 12.6 µM (active). With `CCc1nc(Nc2ccncc2)c2oc3ccccc3c2n1`, the Potency was 3.98 µM (active). Under `Cn1nnnc1Sc1ncnc2scc(-c3cccc(S(C)(=O)=O)c3)c12` stands 12.6 µM (active); under `O=C1N=C(N2CCN(c3ccccc3)CC2)S/C1=C/c1cccs1`, 12.6 µM (active); under `O=C(CSc1nnc(COc2ccccc2)n1-c1ccccc1)c1cccs1`, 11.2 µM (active).

On to `O=C(Nc1ccccc1)N1CCC(O)(c2cccc(C(F)(F)F)c2)CC1`, for which the Potency was 12.6 µM (active).

Turning to `CCCc1cc(=O)n2nc(N3CCC(C(=O)NCc4ccc(C)o4)CC3)sc2n1`, the Potency was 8.91 µM (active). Under `COCCNC(=O)/C(C#N)=C/C=C/c1ccccc1[N+](=O)[O-]` stands 10 µM (active); under `Cc1cc(OCC(=O)N[C@@H](CSCc2ccccc2)C(=O)O)c2c(C)c(C)c(=O)oc2c1`, 14.1 µM (active); under `C=CCN=c1scc(-c2ccc(F)cc2)n1/N=C/c1ccccn1`, 3.98 µM (active).

`Cc1cc(C(=O)N(C)CC2CCCN(CCc3ccc(F)cc3)C2)c(C)o1` (stereo not drawn): the Potency is 14.1 µM (active). Under `C[n+]1ccn(CC(=O)c2ccc(Cl)cc2)c1` stands 14.1 µM (active); under `CCOc1ccccc1C(=O)NCC(=O)NCCc1ccc(S(N)(=O)=O)cc1`, “inactive”; under `O=C(NCCN1CCN(c2ccc([N+](=O)[O-])cc2)CC1)NCc1ccccc1`, 12.6 µM (active).

As to `O=C(c1ccc2c(=O)n3c(nc2c1)CCCCC3)N1CCN(c2ccc([N+](=O)[O-])cc2)CC1`, the Potency is 6.31 µM (active). Under `COc1ccc2cc3[n+](cc2c1OC)CCc1cc2c(cc1-3)OCO2` stands 0.501 µM (active); under `O=C(NC1CCCCC1)c1ccc(CS(=O)Cc2ccccc2Cl)o1` (stereo not drawn), 12.6 µM (active); under `COc1ccccc1C1CCCN1Cc1nc(-c2ccc(C)s2)oc1C` (stereo not drawn), 14.1 µM (active). Under `CS(=O)(=O)N1CCN(c2ccc(NC(=O)c3ccc([N+](=O)[O-])o3)cc2)CC1` stands 7.08 µM (active). Next, `CCOC(=O)C1CCCN(Cc2ccc(OCc3ccccc3)c(OC)c2)C1` (stereo not drawn): 10 µM (active).

With `COc1cccc(F)c1C(C[N+](=O)[O-])c1c(N)n(C)c(=O)n(C)c1=O` (stereo not drawn), the Potency is 3.98 µM (active). Take `Cc1ccc(NC(=O)c2ccc3c(SCC(=O)O)c4c(nc3c2)CCCC4)c(Br)c1`: the Potency is 7.94 µM (active).

Consider `CN(C)C1(CNC(=O)C2CCC(=O)N(Cc3ccc(Cl)cc3)C2)CCCCC1` (stereo not drawn), for which the Potency is 5.62 µM (active). Under `C=CCn1c(C)cc(C2=NNC(=NCc3ccccc3)SC2)c1C` stands 14.1 µM (active); under `CSc1ncccc1C(=O)NC1CC(C)(C)Cc2c1cnn2-c1ccccc1C` (stereo not drawn), 11.2 µM (active). Under `Cc1cc(NC(=O)COC(=O)c2ccccc2S(=O)(=O)N(C)c2ccccc2)no1` stands 7.94 µM (active); under `O=C(CSc1nc2ccccc2c(=O)n1Cc1ccc(C(=O)NC2CC2)cc1)NCc1ccco1`, 7.08 µM (active); under `COc1ccc(-n2c(=O)/c(=C\c3cccs3)s/c2=C(/C#N)C(=O)N2CCN(C)CC2)cc1`, “inactive”.

Consider `S=c1[nH]nc(COc2ccccc2)n1/N=C/C(Cl)=C/c1ccccc1`, for which the Potency was 12.6 µM (active). Next, `COc1ccc2c(c1OC)C(=O)OC2Nc1nc(-c2ccccc2)cs1` (stereo not drawn): “inactive”. Next, `Cc1c(Cc2ccccc2)c(=O)oc2cc(OC(C)C(=O)NCC3CCC(C(=O)O)CC3)c(Cl)cc12` (stereo not drawn): 10 µM (active); `CC(=O)c1cccc(NC(=O)CSc2ccc(-c3sc(C)nc3C)nn2)c1`: 12.6 µM (active). Under `Cc1cccc(CS(=O)(=O)c2ncc(Cl)c(C(=O)Nc3c(C)cccc3C)n2)c1` stands “inactive”; under `CSC1=NC(C)(C)C=C(/C=C/c2ccc(Cl)cc2)N1`, 4.47 µM (active). With `CCOc1cc([N+](=O)[O-])cc(/C=N/NC(=O)c2c(-c3ccccc3)noc2C)c1O`, the Potency was 14.1 µM (active). Under `CC(C)c1ccc(/C=C2\SC(=S)N(CCC(=O)N3CCCCC3CCO)C2=O)cc1` (stereo not drawn) stands 1.26 µM (active); under `Cc1c(OCC(=O)NCC(O)c2ccccc2)ccc2c3c(c(=O)oc12)CCC3` (stereo not drawn), 10 µM (active); under `CCOC(=O)c1cnc2c(C)c(Cl)ccc2c1NCCCN1CCOCC1`, 0.282 µM (active). Next, `CCOC(=O)C1=C(C)NC(C)=C(C(=O)OCC)C1c1cc(N)ccc1OC(F)F`: 5.62 µM (active); `Cc1ccc(CN2CCC(CNS(=O)(=O)c3ccc(-c4ccc(=O)[nH]n4)s3)CC2)cc1`: 5.01 µM (active); `CC(=O)c1cccc(Oc2cc(NN3CCCCC3)c([N+](=O)[O-])cc2[N+](=O)[O-])c1`: 11.2 µM (active).
